Source: PubChem
HP1b binding inh: inhibitors of HP1-beta chromodomain binding to methylated histone tails | P83916 | actives 0.56% (n = 390,000) | Potency, µM (titrated, usually from 114 µM), actives largely listed as inhibitors | AID 540317 | AlphaScreen HP1-beta / biotin-H3K9me3 peptide binding; also: nearly all actives have a fitted effect of over 70% in size
Target sequence (P83916 whole entry, looked up): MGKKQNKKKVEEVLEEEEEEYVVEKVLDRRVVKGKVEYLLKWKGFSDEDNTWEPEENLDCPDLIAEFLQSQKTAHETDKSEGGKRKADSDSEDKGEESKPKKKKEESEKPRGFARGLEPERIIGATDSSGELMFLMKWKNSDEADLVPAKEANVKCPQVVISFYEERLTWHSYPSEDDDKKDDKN
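Compound inhibition of the preformed complex between 50 nM HP1-beta and 50 nM biotinylated H3K9me3 peptide was read by AlphaScreen. Buffer was PBS pH 7.4 with 0.01% Tween-20. Incubations ran 30 min at room temperature, with 10 ug/mL donor/acceptor beads.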
L3MBTL1 inh: L3MBTL1 (human) inhibition. Potency, µM (top dose mostly 57.1 µM), hits mostly inhibitors. Q9Y468. actives 0.66% (n = 230,000). AlphaScreen L3MBTL1–H3K9me1 peptide binding. AID 485360; also: nearly all actives have a fitted effect of over 60% in size
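L3MBTL1 50 nM + b-AHA-H3(1-15)K9me1 75 nM, 30 min RT; compound added, 30 min RT; streptavidin donor/Ni-chelate acceptor beads 10 ug/mL each final, 30 min RT dark; AlphaScreen read.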
JMJD2A Tudor: inhibitors of human JMJD2A Tudor domain; O75164; AlphaScreen JMJD2A-Tudor / H3K4me3 peptide binding; Potency, µM (highest dose often 114 µM), most hits filed as inhibitors; actives 4.4% (n = 390,000); AID 504339; also: nearly all actives have a fitted effect of over 50% in size
G9a block: G9a (human) methyltransferase inhibition; Q96KQ7; G9a H3K9 monomethylation, AlphaScreen, 2 h; Potency, µM (titrated, usually from 102 µM), usual class: inhibitors; actives 8.8% (n = 350,000); also: nearly all actives have a fitted effect of over 75% in size
Target sequence (Q96KQ7 913-1193 limits assumed): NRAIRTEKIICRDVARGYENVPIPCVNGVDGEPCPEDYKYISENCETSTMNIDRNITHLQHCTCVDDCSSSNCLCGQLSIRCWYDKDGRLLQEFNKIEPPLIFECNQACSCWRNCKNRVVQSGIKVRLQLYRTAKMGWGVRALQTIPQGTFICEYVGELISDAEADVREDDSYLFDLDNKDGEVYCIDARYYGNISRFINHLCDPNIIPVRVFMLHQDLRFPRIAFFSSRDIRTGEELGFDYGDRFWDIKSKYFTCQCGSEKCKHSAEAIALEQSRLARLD
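AlphaScreen detection with an anti-monomethyl H3K9 antibody quantified product after a 2 h room-temperature reaction containing 500 nM biotinylated H3K9 peptide, 20 µM SAM and 20 nM enzyme, which had been preincubated 15 min with compound.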
GLS inh: blocks human kidney-isoform glutaminase activity; AID 624170; Potency, µM (doses to about 45.5 µM), usual class: inhibitors; O94925; GLS enzymatic activity, qHTS titration; actives 0.21% (n = 410,000)
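hKGA in 45 mM KH2PO4 (pH 8.2), 0.02% Tween-20 with compound, then 1mM L-Glutamine (stock as added) plus glutamate oxidase/HRP/Amplex red coupling mix. Fluorescence read initially and after 30 min at RT; signal change reflects glutamate formation.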
BAZ2B inh: inhibitors of human BAZ2B bromodomain; Q9UIF8; AlphaScreen BAZ2B-H3K14Ac peptide displacement; Potency, µM (top dose mostly 114 µM), usual class: inhibitors; actives 4.4% (n = 360,000); AID 504333; also: nearly all actives have a fitted effect of over 60% in size
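BAZ2B (50 nM) with biotin-H3(5-23)K14Ac peptide (50 nM) in PBS pH 7.4, 0.01% Tween-20, preformed 30 min, then compound 30 min at room temperature; top concentration 110uM. AlphaScreen streptavidin donor/nickel chelate acceptor beads (10 ug/mL final), 20 min dark, signal read.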
Numbers stand for hits; i = inactive; ? = inconclusive; nt = not tested or not shown; [ ] = dose if it differs, or a comment. Hits are enriched below; roughly 10% of the tested compounds scored in any of these assays. Calls follow the shape of the dose curve; as a rule, active = well fitted curve in the direction sought with a large enough effect; inconclusive = small, poorly fitted or top-dose-only effect, or another doubt; inactive = no such curve, though single readings can be large; an effect the other way counts as inactive or inconclusive.

SMILES	HP1b binding inh	L3MBTL1 inh	JMJD2A Tudor	G9a block	GLS inh	BAZ2B inh
O=c1c(NCCc2ccc(Cl)cc2)nccn1-c1ccccc1	i	nt	i	i	i	i
O=C(CN1CCN(c2ccccn2)CC1)N1c2ccccc2CCc2ccccc21	17.8µM	i	3.16µM	8.91µM	i	31.6µM
CN1CCN(CCC(=O)Nc2ccc(C3CCCC3)cc2)CC1	i	i	i	31.6µM	i	?
CC1CCC(N2CC(=O)N(C3CCCCC3)C(c3ccc(Cl)cc3)C2=O)CC1 (stereo unspecified)	i	nt	i	i	i	i
COc1ccc(C2=NC(C)(C)N(CC(=O)Nc3cccc(C)c3)C2=O)cc1	i	nt	i	i	i	i
COc1ccc(-c2oc3ccc(N4CCOCC4)cc3c2/C=C/c2ccc(OC)c(OC)c2)cc1	i	i	i	50µM	i	?
COc1cccc(NC(=O)CSc2nccn2C2CCCC2)c1	i	nt	i	i	i	?
Cc1cc(NC(=O)CCC(=O)N(CC(=O)NC2CCCC2)Cc2ccc3c(c2)OCO3)no1	i	i	i	50µM	i	i
CCOc1ccc(CNC(=O)c2cc3c(=O)n(Cc4cccs4)ccc3nc2C)cc1	i	nt	i	i	i	?
Cc1noc(C)c1CSCC(=O)Nc1cc(Cl)ccc1N1CCCCC1	i	i	i	i	i	i
O=C(COc1ccc(Br)cc1Cl)NC(=S)Nc1ccccn1	i	nt	i	79µM	i	i
S=c1[nH]c2cc(Cl)ccc2s1	i	i	?	1.8µM	i	i
CC(=O)c1cc(O)c2ccccc2c1O	?	i	56µM	3.2µM	i	45µM
CSc1ccccc1C(=O)Nc1c(C)cccc1C	i	i	i	28µM	i	i
COC(=O)C1=C(C)N(Cc2cccnc2)C(=O)C1	i	i	i	14.1µM	i	i
Cc1ccccc1NC(=O)c1c(C)oc2ccc(O)c(CN(C)Cc3ccccc3)c12	i	nt	i	i	i	i
CN(C[C@H](Cc1ccccc1)N(C[C@H](Cc1cccc2ccccc12)N(CCc1ccccc1)N=O)N=O)N=O	i	nt	?	?	i	70.8µM
Cc1ccc(CNC(=O)C2CCN(S(=O)(=O)c3cc(-c4noc(C)n4)ccc3C)CC2)cc1	i	nt	i	i	i	i
COC(=O)c1ccccc1NC(=O)Cn1c(=O)n(-c2ccc(C)cc2)c(=O)c2ccccc21	i	nt	i	i	i	i
Cc1ccc(CSC2=Nc3ccccc3C3=NC(CCC(=O)NCc4ccco4)C(=O)N23)cc1 (stereo unspecified)	?	i	i	?	i	?
Cc1cc(SCC(=O)OCC(=O)NC(C)c2ccccc2)c(C)cc1Br (stereo unspecified)	i	i	i	i	i	i
O=c1c(-c2cc(-c3ccccc3)nc3c2COc2ccc(Cl)cc2-3)coc2ccc(F)cc12	i	nt	i	i	i	i
COc1cccc(NC(=O)C(=O)NCCc2csc(-c3ccc(C(F)(F)F)cc3)n2)c1	i	nt	i	i	i	i
CCOc1ccccc1NC(=O)C1CCN(S(=O)(=O)c2ccc(OC)c(OC)c2)CC1	i	i	i	40µM	i	i
CCOC(=O)CN1C(=O)S/C(=C/c2ccc3c(c2)n(C)c(=O)n3C)C1=O	i	i	i	i	i	i
SMILES	HP1b binding inh	L3MBTL1 inh	JMJD2A Tudor	G9a block	GLS inh	BAZ2B inh
O=C(Oc1cccc(C(=S)N2CCOCC2)c1)c1ccccc1	?	nt	i	7.08µM	i	i
CCN1CCN(Cc2c(C(=O)N/N=C(\C)c3ccc(Cl)c(Cl)c3)nnn2-c2nonc2N)CC1	nt	nt	nt	44.7µM	nt	i
COc1cc(/C=C2\SC(=S)N(CCC(=O)N3CCN(C)CC3)C2=O)cc(OC)c1OC	?	nt	?	50µM	i	i
Oc1ccc(NC(=S)Nc2ccccc2)cc1	i	i	i	50µM	?	i
COc1ccc2c(c1)C(=NNc1ccc(C(=O)O)cc1)c1cc(OC)ccc1-2	?	nt	50µM	?	i	40µM
CCn1cc(C(=O)NCc2ccc(C)cc2)c(=O)c2cc(S(=O)(=O)N3CCCCCC3)ccc21	i	nt	i	i	?	i
Cc1ccc(CN(C)C(=O)CCc2nc3sc4c(c3c(=O)[nH]2)CCCC4)o1	i	nt	71µM	nt	i	i
CCCN1CCC(=NNc2ccc(S(=O)(=O)N(CC)CC)cc2[N+](=O)[O-])CC1	?	i	?	35µM	i	?
O=C(CCCn1c(=O)oc2ccccc21)Nc1ccccc1	i	i	i	i	i	i
COc1ccc(NC(=O)Cn2c(=O)n(CCCC(=O)NCCc3ccc(C)cc3)c(=O)c3ccccc32)cc1Cl	i	nt	i	i	i	i
O=[N+]([O-])c1ccc(Cl)c(-c2ccc(/C=N/n3cnnc3)o2)c1	i	nt	?	70.8µM	i	?
O=[N+]([O-])c1ccc(CN2CCN(c3ccccc3Cl)CC2)o1	?	i	22µM	28µM	i	50µM
CCOCCc1nn2c(=O)cc(COC(=O)c3ccco3)nc2s1	i	nt	i	i	i	i
Cc1ccc(-c2csc(=S)[nH]2)cc1	i	nt	i	13µM	i	?
Cc1cc(O)c(Sc2ncn[nH]2)cc1NS(=O)(=O)c1ccc(Cl)cc1	i	i	i	i[12.7 µM]	i	i
Cc1cc(NS(=O)(=O)c2ccc(Nc3nc(-c4ccc(O)cc4)cs3)cc2)no1	i	i	?	50µM	i	?
CCOc1ccc(N(C(=O)c2ccc(Cl)cc2)S(=O)(=O)c2ccc3c(c2)n(C)c(=O)n3C)cc1	i	nt	i	i	i	i
COc1ccc(C(=O)N/C(=C\c2cccc([N+](=O)[O-])c2)C(=O)Nc2cccc(C(=O)O)c2)cc1	i	i	i[11.4 µM]	i	i	i
COC(=O)c1nc(N)sc1-c1ccc(Cl)cc1	i	?	i	45µM	i	i
O=C(/C=C/c1ccco1)Nc1ccc(N2CCCC2)cc1	i	i	i	0.89µM	i	i
c1ccc(Nc2nc(-c3cccnc3)cs2)nc1	i	i	i	i[0.0925 µM]	i	i
CC1(C)CC(=O)C(N=Nc2cccc(F)c2C#N)=C(O)C1	i	nt	i	nt	i	?
O=C1c2oc3ccccc3c(=O)c2C(c2cccnc2)N1CCCN1CCOCC1 (stereo unspecified)	i	i	i	i	i	i
CCOc1ccc(-c2nnc(-c3ccc(OC)cc3)o2)cc1	i	i	i	i	i	i
